Sfp inh – qHTS Assay for Inhibitors of Bacillus subtilis Sfp phosphopantetheinyl transferase (PPTase). Biochemical Sfp PPTase activity, qHTS. Potency, µM, hits mostly inhibitors. 310,000 tested, 3.5% active. 4'-phosphopantetheinyl transferase ffp (Bacillus subtilis), Q9F4F7;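 also: the enzyme is Sfp with the accession as filed and its product quenches rhodamine fluorescence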
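Step 1, compound plus 15 nM Sfp-PPTase, 15 min, room temperature. Step 2, add rhodamine-CoA (5 uM) and BHQ-2-YbbR (12.5 uM). Step 3, read 525/598 nm fluorescence at 0 and 30 min.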
Mm-Cpn inhibitor – Inhibitors of TCP-1 ring complex (TRiC) of Methanococcus maripaludis (MmCpn): qHTS; AID 504842, 2011; 330,000 tested, 0.031% active; purified Mm-Cpn ATPase, ADP Transcreener TR-FRET; Potency, µM (series often up to 76.9 µM), most hits filed as inhibitors; also: nearly all actives have a fitted effect of over 80% in size
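Measured: ADP formation by purified Mm-CPN. Conditions: 25 nM protein, 10 uM ATP, Tris pH 7.4 with Mg2+, K+ and DTT, 37°C for 30 min. Detection: Transcreener HTRF after 30 min at room temperature.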
G9a inh – qHTS Assay for Inhibitors of Histone Lysine Methyltransferase G9a. 350,000 tested, 8.8% active. Potency, µM (top dose mostly 102 µM), hits mostly inhibitors. G9a H3K9 monomethylation, AlphaScreen, 2 h; also: nearly all actives have a fitted effect of over 75% in size
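Using a bead-based AlphaScreen, monomethylated H3K9 product from 2 h room-temperature reactions (G9a 20 nM, peptide 500 nM, SAM 20 uM) was detected with 0.5 ug/mL rabbit anti-H3K9me1 antibody.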
PLK1 PBD inh – qHTS for Inhibitors of PLK1-PDB (polo-like kinase 1 - polo-box domain): Primary Screen; AID 720504, 2013; Potency, µM, most hits filed as inhibitors; Serine/threonine-protein kinase PLK1 (Homo sapiens), P53350; 360,000 tested, 2.8% active; Plk1 PBD binding of FITC phosphopeptide, fluorescence polarization; also: series mostly up to about 57 µM; nearly all actives have a fitted effect of over 65% in size
CCT chaperon mod – High-Throughput Screening for Modulators of Cytosolic Chaperonin Activity; purified chaperonin ATPase assay, HTRF ADP detection, 30 min; activity change, % (test concentration not listed), hits read low; 360,000 tested, 0.3% active; in the data active = activity change below about -30%
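TRiC (40 or 20 nM final, by batch activity) in 30 mM Tris pH 7.4, 100 mM KCl, 5 mM MgCl2, 1 mM DTT was treated with compound at 76 uM single dose, then 10 uM ATP, 30 min at 37 °C. ADP was read by HTRF Transcreener.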
VDR inhibitor – Inhibitors of the vitamin D receptor (VDR): qHTS | Potency, µM, hits mostly inhibitors | Vitamin D3 receptor (Homo sapiens), P11473 | VDR-SRC2-3 peptide fluorescence polarization, 2 h | 400,000 tested, 0.93% active | AID 504847, 2011
Target sequence (P11473 whole entry, looked up): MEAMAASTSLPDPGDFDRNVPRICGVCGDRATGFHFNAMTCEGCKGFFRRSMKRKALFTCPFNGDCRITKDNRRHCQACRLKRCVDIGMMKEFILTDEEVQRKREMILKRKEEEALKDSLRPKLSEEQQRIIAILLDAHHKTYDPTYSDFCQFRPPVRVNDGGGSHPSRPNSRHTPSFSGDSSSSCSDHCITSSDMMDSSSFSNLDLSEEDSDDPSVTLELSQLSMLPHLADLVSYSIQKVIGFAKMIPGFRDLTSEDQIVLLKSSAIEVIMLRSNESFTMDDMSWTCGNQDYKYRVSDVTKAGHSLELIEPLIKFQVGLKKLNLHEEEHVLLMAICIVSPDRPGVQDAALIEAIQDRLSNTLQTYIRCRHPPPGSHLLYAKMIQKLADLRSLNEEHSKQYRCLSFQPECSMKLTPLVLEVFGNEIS
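Signal is fluorescence polarization, reporting how far test compounds block the interaction of VDR with the SRC2-3 coregulator peptide after a 2 h room-temperature incubation.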
A number is an active result; . = inactive; ? = inconclusive; / = not tested or not shown; ! = a repeat was not active; [ ] = dose if it differs, or a comment. A selection: hits, their analogues and other compounds. The true share with any hit is near 10%. Unless noted, calls follow the shape of the dose curve; as a rule, active = well fitted curve in the direction sought with a large enough effect; inconclusive = small, poorly fitted or top-dose-only effect, or another doubt; inactive = no such curve, though single readings can be large; an effect the other way counts as inactive or inconclusive.

SMILES | Sfp inh | Mm-Cpn inhibitor | G9a inh | PLK1 PBD inh | CCT chaperon mod | VDR inhibitor
COC(=O)c1ccccc1NC(=O)CCS(=O)(=O)c1nc(-c2ccc3c(c2)OCO3)cc(C(F)(F)F)n1 | / | / | . | / | / | ?
COC(=O)N[C@@H](c1cccc(F)c1)C(C(C)=O)C(=O)OC (stereo partly specified) | . | / | / | / | / | /
Cn1cc(Cl)c(-c2n[nH]c(=S)n2-c2ccc(F)cc2)n1 | . | ? | 7.94µM | . | . | .
Cc1ccc(NC(=O)CN2C(=O)c3ccccc3Sc3ccc(C(=O)N4CCOCC4)cc32)cc1F | / | / | ? | / | / | .
NC(=O)CCC(NS(=O)(=O)c1ccc(Cl)cc1)C(=O)NCc1ccc(Cl)cc1 (stereo unspecified) | . | . | . | . | . | .
CCOC(=O)C(C)Sc1nnc2cc(C)c3ccccc3n12 (stereo unspecified) | / | / | . | / | / | .
Cc1ccc(S(=O)(=O)c2c(Nc3ccc(C)c(C)c3)sc(C(=O)c3ccc4c(c3)OCO4)c2N)cc1 | / | / | . | / | / | .
Cc1cc(C)c2sc(N3CCN(C(=O)C4CC4)CC3)nc2c1 | / | / | . | / | / | .
O=C1CCN=C(Nc2ccc(F)cc2)N1Cc1ccccc1 | . | . | 40µM | . | . | .
Cc1ccc(/C=N/n2c(-c3ccccc3)n[nH]c2=S)cc1 | . | . | 1.1µM | . | . | .
COc1ccc(N(C)C(=O)CCn2cnc3onc(-c4ccc(F)cc4)c3c2=O)c(OC)c1 | / | / | . | / | / | .
O=C(Nc1ccc(OC(F)(F)F)cc1)c1nc2ccccc2nc1N1CCCCC1 | / | / | ? | / | / | .
COC(=O)C1CCN(c2cc(Cl)nc(N)n2)CC1 | . | . | . | . | . | .
CCSc1nc(O)cc(=O)[nH]1 | . | . | .[12.7 µM] | . | . | .
O=C(CSc1ccc2nnc(-c3ccncc3)n2n1)Nc1ccc2c(c1)OCO2 | . | . | 32µM | . | . | .
Cc1nnc(C)n1/N=C/c1ccccc1 | . | . | . | . | . | .
COCCn1nnnc1C(c1ccc(OC)cc1)N1CCN(C(=O)c2ccco2)CC1 (stereo unspecified) | . | . | ? | . | . | .
CC(=O)c1cccc(NCc2ccccc2-c2nnc(-c3ccccc3)o2)c1 | / | / | . | / | / | .
Cc1ccc(NC(=O)c2cnc(N3CCN(c4ccccn4)CC3)c3ccccc23)c(Br)c1 | . | . | . | 23.8µM | . | .
CCCCNCCOCCOc1ccc(Cl)cc1Br | . | . | 7.9µM | . | . | .
CC1CCN(CC(=O)NCc2ccccc2)CC1 | . | . | .[12.7 µM] | . | . | .
O=C(CCN1CCN(c2ccccc2)CC1)N/N=C/c1ccc(O)c(O)c1O | 8.9µM | . | 8.9µM | 11µM | . | .
COc1cc(OC)cc(C(=O)N2CCN(Cc3ccccc3[N+](=O)[O-])CC2)c1 | 50µM | . | 7.9µM | ? | . | .
CC1=C(C(=O)OCc2ccccc2)C(c2ccc(C(C)(C)C)cc2)NC(=O)N1CCCCCC(=O)O (stereo unspecified) | . | . | 45µM | . | . | .
Clc1ccc(CNc2cc(-c3ccccc3)nc3nncn23)cc1 | / | / | . | / | / | .
SMILES | Sfp inh | Mm-Cpn inhibitor | G9a inh | PLK1 PBD inh | CCT chaperon mod | VDR inhibitor
c1ccc(-c2ccc(N3CCCC4(CCNCC4)C3)cc2)cc1 | 28µM | / | .[12.7 µM] | / | / | ?
COc1ccc2c(c1)C(C)CC(C)(C)N2C(=O)Nc1ccccc1 (stereo unspecified) | . | . | 22.4µM | . | . | .
O=C(Nc1nnc(-c2ccco2)s1)C1CC1 | . | . | 50.1µM | . | . | .
CC1(c2ccccc2)NC(=O)N(CC(=O)Nc2ccc(N3CCOCC3)cc2N2CCOCC2)C1=O (stereo unspecified) | / | . | 56.2µM | . | . | .
CC(=O)OCC1=C(C(=O)O)N2C(=O)C(NC(=O)Cc3cccs3)C2SC1 (stereo unspecified) | . | / | / | / | / | /
CNc1nnc(SCC(=O)c2c(N)n(C3CC3)c(=O)[nH]c2=O)s1 | / | . | 44.7µM | . | . | .
O=C(CN1CCN(c2ccccn2)CC1)N(c1ccccc1)c1ccc2ccccc2c1 | . | . | 50.1µM | . | . | .
COC(=O)[C@H](CC(C)C)NC(=O)c1cc2c(cn1)[nH]c1ccccc12 | 45µM | . | 7.9µM | 3.8µM | . | ?
COc1cccc(C(=O)N2CCN(C(=O)Cc3ccccc3)CC2)c1 | . | . | . | . | . | .
O=C(CSc1nnc(-c2ccncc2)n1Cc1ccco1)Nc1ccccc1Cl | 45µM | . | ? | . | . | .
CCOc1cc(NC(=O)c2ccccn2)c(OCC)cc1NC(=O)CC(C)C | . | . | . | 21.2µM | . | .
CCOC(=O)c1c(NC(=O)c2ccoc2C)sc(C(=O)N(C)C)c1C | . | . | 32µM | ? | . | .
Cc1cc(N2CCCCC2)nc2c(C)cccc12 | . | . | . | . | . | .
Cn1ccc(-c2cc(C(=O)O)c3ccccc3n2)n1 | . | . | 50.1µM | . | . | .
NC(=O)c1ccc(C[C@H](C(=O)O)N2C(=O)c3ccc(C(=O)O)cc3C2=O)cc1 | . | . | .[12.7 µM] | / | / | /

Screening data (PubChem BioAssay)
